ELG1 DNA repair – blocks ELG1-dependent DNA repair in HEK293T cells; Potency, µM (highest dose often 46.1 µM), hits mostly inhibitors; HEK293T ELG1-luciferase reporter, luminescence, 16 h; DNA damage induced by 5-fluorouridine; hit rate 2.3% among 330,000; AID 504467; note: nearly all actives have a fitted effect of over 55% in size
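Reporter activity after DNA damage by 5-fluorouridine is monitored. Compound-treated cells incubate 16 hr at 37 °C, then ONE-Glo is added for 30 min before luminescence reading.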
Gal4-VP16 FLuc – Gal4-VP16 reporter inhibition counter-screen; Drosophila S2 Gal4-VP16 UAS-luciferase, luminescence, 20 h; hit rate 3.5% among 310,000; AID 2546; Potency, µM (top dose mostly 53.6 µM), usual class: inhibitors;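 note: Gal4-VP16 expression switched on by copper sulfate through the metallothionein promoter; nearly all actives have a fitted effect of over 50% in size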
RORg inh – ROR gamma (mouse) transcription inhibition | P51450 | Drosophila S2 Gal4-RORgamma UAS-luciferase reporter, 20 h | Potency, µM (series often up to 53.6 µM), most hits filed as inhibitors | hit rate 5.4% among 310,000; note: nearly all actives have a fitted effect of over 60% in size
Target sequence (P51450 whole entry, looked up, the tested form may be a part): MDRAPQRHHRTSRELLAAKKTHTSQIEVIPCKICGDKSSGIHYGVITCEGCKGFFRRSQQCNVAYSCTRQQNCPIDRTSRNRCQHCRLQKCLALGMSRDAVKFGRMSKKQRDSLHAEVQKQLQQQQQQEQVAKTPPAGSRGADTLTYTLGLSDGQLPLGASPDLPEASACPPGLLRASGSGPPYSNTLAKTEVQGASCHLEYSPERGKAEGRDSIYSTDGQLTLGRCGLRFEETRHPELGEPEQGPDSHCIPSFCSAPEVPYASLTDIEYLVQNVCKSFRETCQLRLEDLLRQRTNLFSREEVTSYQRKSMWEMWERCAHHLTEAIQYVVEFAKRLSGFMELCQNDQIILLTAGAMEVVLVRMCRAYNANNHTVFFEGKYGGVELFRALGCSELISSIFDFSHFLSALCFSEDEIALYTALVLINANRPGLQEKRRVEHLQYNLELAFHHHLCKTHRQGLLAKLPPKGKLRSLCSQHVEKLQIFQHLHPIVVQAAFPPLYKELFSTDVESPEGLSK
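Drosophila Schneider cells stably carrying a metallothionein-driven Gal4 DBD–ROR gamma fusion and a UAS-Photinus luciferase reporter were exposed to compound for 1 hr, then induced with copper sulfate (700 uM final) for 20 hr at ambient temperature before luminescence reading.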
SW480 rerep – induces DNA re-replication in SW480 colon adenocarcinoma cells | SW480 DNA re-replication, Hoechst DNA content imaging, 48 h | Potency, µM (series often up to 46.1 µM), actives largely listed as activators | hit rate 1.8% among 340,000; note: nearly all actives have a fitted effect of over 55% in size
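250 cells/well; 23 nL cpd via pin tool; 48 hr, 37 C, 5% CO2; Hoechst 40 min; imager read of total nuclear intensity, ex 405/em 500-530 nm.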
MCF10A rerep – DNA re-replication induction in MCF 10a cells; MCF 10A DNA re-replication, Hoechst nuclear intensity, 48 h; Potency, µM (doses to about 46.1 µM), most hits filed as activators; hit rate 2.9% among 350,000; AID 624296; note: nearly all actives have a fitted effect of over 50% in size
Numbers stand for hits; . = inactive; ? = inconclusive; / = not tested or not shown; [ ] = dose if it differs, or a comment. Most compounds without a hit are left out; they make up all but 10% or so of the library. Calls come from the whole dose curve; as a rule, active = well fitted curve in the direction sought with a large enough effect; inconclusive = small, poorly fitted or top-dose-only effect, or another doubt; inactive = no such curve, though single readings can be large; an effect the other way counts as inactive or inconclusive.

SMILES	ELG1 DNA repair	Gal4-VP16 FLuc	RORg inh	SW480 rerep	MCF10A rerep
O=C(CNC(=O)c1cccc(Br)c1)N/N=C/c1cc(Br)cc(Br)c1O	.	13µM	2.5µM	.	.
CC(C)n1c(O)c(N=NC(=O)C2COc3ccccc3O2)c2ccccc21 (stereo not given)	?	.	?	?	13µM
CC(=O)Nc1ccc(OCC(=O)Nc2ccc(Cl)c(S(=O)(=O)N3CCOCC3)c2)cc1	5.8µM	/	/	/	/
Cc1ccc(NC(=O)CNC(=O)OCc2ccccc2)cc1C	.	.	.	.	.
CCCC1=Nc2cc(C(=O)NCCCOC(C)C)ccc2Sc2ccccc21	.	.	.	5.8µM	2.59µM
COc1ccc(C(=O)Nc2ccccc2C(=O)NCc2cccnc2)cc1	.	.	.	?	.
CCNc1ncc2ncc(=O)n(C)c2n1	/	.	.	/	/
CN(C)C(=O)c1ccc(-c2nc(Nc3ccccc3)c3ccccc3n2)cc1	/	.	.	/	/
O=C(CCCCCN1C(=O)[C@@H]2Cc3ccccc3CN2C1=O)NCCc1ccccc1	.	.	.	.	.
Cc1ccc(NC(=O)c2cc(N3CCOCC3)nc3ccccc23)cc1	15µM	.	.[10 µM]	.	.
NS(=O)(=O)c1ccc(NC(=O)/C=C/c2cccs2)cc1	?	.	.	23µM	.
O=C(NCCCCc1ccccc1)C1CC(c2ccc(C(F)(F)F)cc2)=NO1 (stereo not given)	.	.	.	.	.
CC(C)C(=O)C1=Cc2cc([N+](=O)[O-])ccc2OC1N1CCOCC1 (stereo not given)	.	.	.	.	?
Cc1c(/C=N/NC(=O)CNc2ccccc2)c2ccccn2c1C(=O)c1ccc(Cl)cc1	23.1µM	.	?	.	.
C=CCOc1c(Br)cc(/C=N/n2c(CC)n[nH]c2=S)cc1Br	.	7.9µM	7.9µM	?	16µM
COC(=O)c1sc(N2C(=O)C(O)=C(C(=O)c3ccc(C)o3)C2c2ccc([N+](=O)[O-])cc2)nc1C (stereo not given)	?	.	?	.	.
COc1cc(CCCN2C(=O)C(=O)NC[C@@H]2CC2CCCCC2)cc(OC)c1OC	.	/	/	.	?
CCc1nc(SCC(=O)NCCc2ccccc2)c2c(=O)n(C)c(=O)n(C)c2n1	.	.	.	.	.
COc1ccccc1C(=O)NNC(=O)C1CCCO1 (stereo not given)	.	.	11µM	.	.
CCOc1ccc(/C=C/c2nc(C#N)c(NCCCN(C)C)o2)cc1	.	.	.	18.4µM	6.51µM
CC(=O)c1ccc(NC(=O)Cc2ccsc2)cc1	?	.	.	.	.
COc1ccc(NC(=O)C2CCCN2C(=O)OCc2ccccc2)cc1 (stereo not given)	.	.	.	.	.
COc1ccc(S(=O)(=O)N2CCSC2C)cc1C (stereo not given)	.	.	.	.	.
CCN(CC)c1nc(-c2ccc(C(=O)NN)cc2)nc(-c2ccc(C(=O)NN)cc2)n1	.	.	.	.	.
CCC(=O)Nc1ccc(SC#N)cc1C	.	?	13µM	.	?
SMILES	ELG1 DNA repair	Gal4-VP16 FLuc	RORg inh	SW480 rerep	MCF10A rerep
O=C(c1ccc2nc[nH]c2c1)N1CCN(S(=O)(=O)c2cccc(F)c2)CC1	.	/	/	.	.
Cc1c(N)cccc1-c1nc2ccccc2[nH]1	?	?	11µM	.	.
CNC(=S)N/N=C/c1cn(CCOc2ccccc2OC)c2ccccc12	.	1µM	0.89µM	.	.
Cc1ccc(S(=O)(=O)NCC(=O)OCc2nnc(-c3ccccc3)o2)cc1	.	.	.	.	.
C=C(C)Cc1c(C)c(C#N)c2[nH]c3ccccc3n2c1=O	21µM	.	?	.	?
O=S(=O)(Cc1noc(-c2ccccc2Cl)n1)c1ccccn1	?	.	.	.	.
O=C(/C=C(\O)c1ccccc1)C(=O)NNC(=O)c1ccccc1	.	?	?	.	.
CN1C(=O)/C(=N\OC(=O)c2cccc3ccccc23)c2ccccc21	?	11µM	?	.	.
O=C(N/N=C/c1cccs1)c1n[nH]c2c1CCC2	?	?	?	12µM	8.2µM
CC1CCCN(S(=O)(=O)c2ccc(C(=O)Nc3nnc(C4=COCCO4)o3)cc2)C1 (stereo not given)	?	1.1µM	0.79µM	/	/
Cc1ccc(CNC(=O)CS(=O)Cc2nc(-c3ccccc3C)oc2C)cc1 (stereo not given)	.	.	11µM	.	.
CCOC(=O)c1cnc2c(Cl)cc(Cl)cc2c1NCCOCCO	18µM	.	.	.	.
COc1cc(C2c3c(oc4ccc(C)cc4c3=O)C(=O)N2c2cc(C)ccn2)cc(OC)c1OC (stereo not given)	.	.	.	/	/
Cc1cc(OCc2cn(CC(=O)c3ccc(O)cc3)nn2)ccc1[N+](=O)[O-]	/	/	/	.	.
CCN(CC)CCNC(=O)c1ccc(NC(=O)c2ccccc2-c2ccc(C(F)(F)F)cc2)cc1	.	?	?	?	21µM
O=C(NC1CCN(Cc2ccccc2)CC1)c1cccc(S(=O)(=O)Nc2ccc(SC(F)F)cc2)c1	?	/	/	?	.
O=C1CS/C(=C/C(=O)c2cccc(Cl)c2)N1	.	?	5.62µM	.[1.84 µM]	.
Cc1cc(C)c2sc(N(CCCN(C)C)C(=O)c3ccc(S(=O)(=O)N4CCCc5ccccc54)cc3)nc2c1	.	/	/	.	?
CCCCCCOc1ccc(OC(=O)c2ccncc2)cc1	?	.	?	?	23µM
O=C(c1cccc([N+](=O)[O-])c1)N1CCN(c2cccc(Cl)c2)CC1	?	.	.	?	16µM
O=S(=O)(c1cccc(C(F)(F)F)c1)c1ccc(O)cn1	/	/	/	.	.
O=C(COC(=O)c1cc([N+](=O)[O-])ccc1N1CCOCC1)Nc1cccc(F)c1	21µM	.	.	.	.
CCN(C(=O)COC(=O)c1c(C)nn(-c2ccccc2)c1C)C1CCS(=O)(=O)C1 (stereo not given)	?	.	.	.	.
CC(C)CCCC(C)C1CC(=O)C2=C3CCC4CC(O)CCC4(C)C3CCC21C (stereo not given)	/	.	.	.	?
CCN(CC)S(=O)(=O)c1ccc(C)c(NC(=O)/C=C/c2cccs2)c1	16µM	.	.	.	.
SMILES	ELG1 DNA repair	Gal4-VP16 FLuc	RORg inh	SW480 rerep	MCF10A rerep
COC(=O)c1cc(C(=O)N2CCOCC2)cc([N+](=O)[O-])c1	.	.	.	.	.
CC(C)(C)OC(=O)NCCCCCNC(=O)c1[nH]cnc1C(=O)Nc1ccccc1	?	/	/	.	.
O=C(NCc1nc2ccccc2[nH]1)C1=C[C@H](c2ccccc2)C[C@H](OCc2ccc(CO)cc2)O1	21µM	.	?	.	?
O=C(c1ccc(OC2CCN(Cc3ccccn3)CC2)cc1)N1CCCCO1	.	.	.	.	.
Cc1ccc(C(C)C)c(OCC(=O)NS(=O)(=O)c2ccc(Cl)cc2)c1	.	.	.	.	?
COc1ccc(/C(C)=N/NC(=O)CN(c2ccc(OC)cc2)S(=O)(=O)c2ccccc2)cc1	.	.	.	.	.
O=C(N/N=C/c1ccoc1)c1cc(Br)ccc1O	.	3.98µM	3.55µM	.	.
CN(/N=C/c1ccc(O)cc1O)c1nc(-c2ccccc2)cc(-c2ccccc2)n1	?	?	.	?	18.4µM
